# Results from the OligoGym collection.
# Target: APOA4
# Assay: pooled miR-30 sensor sort-seq; sequence = guide strand
# Settings: shRNA
# Also: reference of the scale not given here.
row,Sequence,sensor-assay potency score (higher = more potent)
1,TCGATCTTGGCCTTGAGCTCGT,-0.264
2,TTGGCCTTGAGCTCGTCGGCGT,-0.576
3,TTCTTCTTCATCTGGAAGGTCA,-0.417
4,TTTCTGGAGATGTTCCACGGCC,-0.87
5,TTGAAGGTGCTGAAGAAGGAGT,-1.02
6,TCGGCGTTCTTCTTCATCTGGA,-0.527

# Target: APOBEC1
# Assay: as above
# Settings: shRNA
row,Sequence,sensor-assay potency score (higher = more potent)
1,TTGATTTCGTAGAGCAGACAGG,-1.09
2,TAAAATTAACTTCCACGTGATT,-0.973
3,ATAATCTGAATAGTTACTCCAC,0.108
4,TTAACTTCCACGTGATTGGTGG,0.311
5,TAGTTGACAAAATTCCTCCAGC,0.113
6,TTTCGTAGAGCAGACAGGCCTC,-0.178
7,TCCACTGTTAACAAGGTCCCTG,-0.838
8,TAGAGTCACACCAGGGTGCCGA,-0.942
9,TTGAAATCTTTAAACAGGGTGG,0.0773
10,TTTTGTTGATCCATGTGCCAAA,-1.26
11,TATAAAATTAACTTCCACGTGA,0.0953
12,TTTTTGCCTGAGCTTCGCCAGA,-1.38
13,TAATCTGAATAGTTACTCCACT,-0.77
14,TAGAATTATGCAGTGCAGCTCC,0.275
15,TTGCCGATTTTGTTGATCCATG,-1.51
16,TAACAAGGTCCCTGAGACCTTG,-0.747
17,TTTTTATAAAATTAACTTCCAC,-0.469
18,TTTAGTGGGTCATCATTGCTTG,-0.449
19,TACAACATCATCCACAGAGGTG,-0.853
20,TTTTATAAAATTAACTTCCACG,-0.657
21,AATTATGCAGTGCAGCTCCAGT,-0.901
22,TGAAAATCTCTTTCTGACGTAA,-0.0382
23,TTAAACAGGGTGGAAGACTTAG,-0.633
24,TAGAAGACGTCAAACTCCCAGG,-0.81

# Target: APOBEC3A
# Assay: as above
# Settings: shRNA
row,Sequence,sensor-assay potency score (higher = more potent)
1,TGTGGATCCATCAAGTGTCTGG,-0.129
2,TATTCTGAGAATATTGAGCATA,-1.17
3,TTAGTCTAGATATGAAGCCAAA,-1.73
4,TTGATCGGGAGCATACTGCTTT,0.642
5,TACATTGAAAATTATTCTGAGA,-1.07
6,AATCTTACTATTGTGTACTTGG,0.0307
7,TAAAAATCTACTTGATCGGGAG,0.575
8,TTAAAAATCTACTTGATCGGGA,0.68
9,TGCTGGTCCATCTTGACCGAGG,-1.28
10,TGGTCCATCTTGACCGAGGTGC,-0.749
